Compound activity from PubChem.
GLP1R ag: activates the human GLP-1 receptor; P43220; AID 624172; Potency, µM (series often up to 45.6 µM), inactives show at the highest dose activation, most hits filed as activators; HEK293 GLP-1R CRE-luciferase, luminescence, 4-6 h; cells express a hypersensitive GLP-1R form; 380,000 tested, 0.007% active; further: potency means the concentration at half of the fitted maximal effect; % of control where 0% means no effect
GLS inh: inhibitors of human glutaminase (GLS) | AID 624170 | 410,000 tested, 0.21% active | GLS enzymatic activity, qHTS titration | Potency, µM (highest dose often 45.5 µM), for the others: top-dose activity change, negative = inhibition, most hits filed as inhibitors | O94925; further: potency means the concentration at half of the fitted maximal effect; on the % scale 0 is the no-effect control and ±100 the full control effect
Target sequence (O94925 whole entry, looked up): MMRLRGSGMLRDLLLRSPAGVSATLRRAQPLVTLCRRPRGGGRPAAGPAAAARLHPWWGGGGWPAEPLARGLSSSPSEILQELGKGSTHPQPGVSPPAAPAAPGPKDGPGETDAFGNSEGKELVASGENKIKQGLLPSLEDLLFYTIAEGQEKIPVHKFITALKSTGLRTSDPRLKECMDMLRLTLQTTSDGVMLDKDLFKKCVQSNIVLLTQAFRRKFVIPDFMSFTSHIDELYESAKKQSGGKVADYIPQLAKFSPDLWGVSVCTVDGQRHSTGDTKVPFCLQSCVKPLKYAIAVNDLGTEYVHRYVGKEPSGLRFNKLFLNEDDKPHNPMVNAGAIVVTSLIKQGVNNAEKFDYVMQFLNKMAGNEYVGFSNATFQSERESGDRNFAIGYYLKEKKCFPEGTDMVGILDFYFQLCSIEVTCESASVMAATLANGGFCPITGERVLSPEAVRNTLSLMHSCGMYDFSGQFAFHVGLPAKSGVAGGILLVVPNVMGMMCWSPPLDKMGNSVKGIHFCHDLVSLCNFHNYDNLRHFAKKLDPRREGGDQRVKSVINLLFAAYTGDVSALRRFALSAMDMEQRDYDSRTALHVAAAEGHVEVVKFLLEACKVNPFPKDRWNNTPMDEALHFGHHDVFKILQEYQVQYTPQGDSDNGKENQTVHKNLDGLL
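Enzyme dispensed in phosphate buffer (45 mM, pH 8.2, 0.02% Tween-20), compounds pinned in, then 1 mM L-glutamine solution and the glutamate oxidase–HRP–Amplex Red mix added; fluorescence read immediately and again after 30 min at room temperature.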
GLP1R cytotox: cytotoxicity counter-screen for GLP-1 receptor inverse agonists. HEK293 cAMP-luciferase reporter cells, luminescence, 24 h. Potency, µM (doses to about 38.3 µM), without a hit: at the highest dose activity change, negative = inhibition, hits mostly inhibitors. 410,000 tested, 0.13% active. AID 624418;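 further: loss of luciferase light is scored as toxicity; potency means the concentration at half of the fitted maximal effect; on the % scale 0 is the no-effect control and ±100 the full control effect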
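1536-well qHTS counterscreen of the MLSMR; 200 cells/uL, 12 h pre-incubation, 23 nL cpd, 24 h at 37 deg C 5% CO2, luciferase detection reagent, 12 min RT, luminescence. Inhibition = undesired.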
hERG WT inh: inhibitors of human wildtype KCNH2 potassium channel. U2OS, BacMam KCNH2, thallium flux FluxOr; hits give low values. activity change, % at 1.84 µM. 340,000 tested, 0.37% active. Q12809. AID 720551;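 active means maximum activity change below -70%; inconclusive means maximum activity change between -70% and -50%; inactive means maximum activity change above -50%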; further: on the % scale 0 is the no-effect control and ±100 the full control effect
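U2OS cells were transduced with wild-type KCNH2 virus (2.03 x 10^8 / mL) for 4 h at room temperature, then cultured overnight at 37 C. Thallium flux was read with FluxOr dye. Rate constants were normalized to DMSO controls.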
KCNH2 3.1 inh: blocks the human KCNH2 3.1 channel isoform | U2OS KCNH2 3.1, thallium flux FluxOr; hits give low values | activity change, % (tested at about 1.8 µM) | 340,000 tested, 0.95% active | AID 720553;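 active means maximum activity change below -70%; inconclusive means maximum activity change from -70% to -50%; inactive means maximum activity change above -50%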;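 further: thallium influx rate constant from kinetic fluorescence after stimulation buffer; on the % scale 0 is the no-effect control and ±100 the full control effect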
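Channel expression came from 3.1 mutant virus (1.77 x 10^8 /mL) applied to suspended U2OS cells for 4 h. Flux was tracked with FluxOr dye plus Red40 quencher, and kinetic rate constants normalized to controls.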
GLP-1R inv ag: acts as inverse agonist at human GLP-1 receptor. P43220. HEK293 GLP-1R CRE-luciferase, luminescence, 24 h; GLP-1R form is constitutively active. Potency, µM (highest dose often 38.3 µM), for the others: top-dose activity change, negative = inhibition, usual class: inhibitors. 410,000 tested, 1.6% active. AID 624417; further: potency means the concentration at half of the fitted maximal effect; on the % scale 0 is the no-effect control and ±100 the full control effect; nearly all actives have a fitted effect of over 55% in size
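Cells are plated, allowed 12 hours at 37 deg C, then treated with compounds for 24 hr before luciferase detection reagent is added and luminescence is read after 12 min at room temperature. The HEK293 line carries constitutively active GLP-1R with a cAMP-responsive reporter.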
An asterisk follows results filed as active; ? = inconclusive; / = no result shown. Hits are enriched below; roughly 2.8% of the tested compounds scored in any of these assays. Unless noted, the call rests on the fitted dose curve; in most records, active means well fitted curve in the direction sought with a large enough effect; inconclusive means small, poorly fitted or top-dose-only effect, or another doubt; inactive means no such curve, though single readings can be large; an effect the other way counts as inactive or inconclusive.

SMILES	GLP1R ag	GLS inh	GLP1R cytotox	hERG WT inh	KCNH2 3.1 inh	GLP-1R inv ag
O=C(CSc1nncn1-c1ccccc1F)NC1CCCCC1	-29.9%	-3.0%	7.7%	-3.2	-118.0*	5.0%
Cc1noc(C)c1S(=O)(=O)N(C)C[C@H]1Oc2c(NC(=O)Nc3ccc(C(F)(F)F)cc3)cccc2C(=O)N([C@H](C)CO)C[C@@H]1C	1.8%	-7.6%	-18.6%	-5.1	-13.3	?
CCN1C(=O)C(NC(C)=O)c2cc(OC)ccc21 (configuration not stated)	-14.0%	13.9%	6.7%	-3.6	-15.6	2.9%
Cc1ccc(S(=O)(=O)CC(=O)N2CCN(c3cccc(C(F)(F)F)c3)CC2)cc1	-2.6%	2.0%	0.2%	2.6	-20.0	0.7%
COc1cc(OC)cc(C(=O)NCC(c2cccs2)S(=O)(=O)c2ccc(F)c(C)c2)c1 (configuration not stated)	/	-2.5%	-7.3%	/	/	3.9%
O=[N+]([O-])c1ccc(N2CCN(C(=S)NCc3ccc(Cl)cc3)CC2)cc1	4.5%	-9.4%	-5.0%	-25.7	-93.2*	?
C[C@H](CO)N1C[C@H](C)[C@@H](CN(C)Cc2ccc(Oc3ccccc3)cc2)Oc2ccc(NC(=O)Cn3cnnn3)cc2C1=O	-5.3%	3.8%	7.0%	-272.9*	10.0	11.1%
CC(=O)c1cccc(NC(=O)CCn2nc(C)c(S(=O)(=O)N3CCCCC3)c2C)c1	/	-4.5%	3.8%	/	/	-15.2%
C[C@H](CO)N1C[C@H](C)[C@@H](CN(C)Cc2ccccc2)Oc2c(NC(=O)Cc3ccccc3)cccc2C1=O	15.9%	-1.5%	?	-1.1	-7.8	?
CCc1cccc(NC(=O)C2CCN(S(=O)(=O)c3cccc(-c4noc(C)n4)c3)CC2)c1	/	1.1%	10.6%	/	/	?
CCNC(=O)C1(C)CCCN(Cc2ccc(Oc3ccccc3)cc2)C1 (configuration not stated)	1.0%	0.3%	-2.8%	/	/	10µM*
COc1c(O)c(O)c2oc(-c3ccccc3)cc(=O)c2c1OC	6.8%	44.9%	24.8%	-2.0	-2.7	17.5%
CC(C(=O)NCCN1CCOCC1)(c1ccccc1)c1ccccc1	0.7%	39.0%	-4.9%	3.4	1.2	-3.6%
CCOc1ccc(NC(=O)CC2C(=O)N(C)C(=S)N2CCCc2ccccc2)cc1 (configuration not stated)	-6.0%	6.1%	4.6%	23.3	-6.1	-13.8%
Nc1ccc2c(c1)[nH]c(=O)c1ccccc12	1.6%	15.5%	4.8%	-11.9	-196.1*	98.4%
CCNC(=S)N1CCN(c2ccc([N+](=O)[O-])cc2)CC1	1.6%	-15.6%	?	-1.2	4.9	11.4%
Cc1ccc(S(=O)(=O)N(Cc2ccccc2)c2ccccc2C(=O)Nc2ccccc2C(=O)NCc2ccco2)cc1	-5.4%	-2.0%	14.8%	-7.5	-6.7	5.01µM*
CCOC(=O)C1=C(CS(=O)(=O)c2ccc(C)cc2)NC(=O)NC1c1ccc(C(C)C)cc1 (configuration not stated)	-1.0%	3.3%	-24.2%	/	/	?
CCn1c(O)c(/C=C/C=C/C=Nc2ccccc2)sc1=S	-0.7%	0.8%	-15.4%	-225.9*	-183.8*	6.9%
Cc1ccc(OCCn2cc(C(=O)c3ccco3)c3ccccc32)cc1C	/	1.1%	-21.0%	/	/	10µM*
COc1ccc(CCNC(=O)Cn2nnc(-c3ccc(Cl)cc3)n2)cc1OC	/	-0.4%	-3.3%	/	/	-10.2%
CC(=O)c1ccc(N2CCN(c3ccc(C(F)(F)F)cn3)CC2)cc1	-3.4%	-3.3%	-0.1%	-138.8*	-200.0*	18.6%
